The whole screen tested about 7,900 compounds, of which about 400 (5.1%) showed an effect of 50% or more. The list comes from a sample in which strong results are over-represented; it also holds similar structures and randomly drawn compounds.
Molecular target: Parkinson's disease protein 7 (PARK7/DJ1) (human, UniProt Q99497)
Assay: primary screen, percent inhibition; read as competition with a fluorescent probe by fluorescence polarization; higher = more effect of the substance
Settings: 100 µM
In short: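 Covalent fragments at 100 μM final were incubated 2 h with 0.2 μM PARK7, then 20 nM probe JYQ-107 added for a further 2 h. Fluorescence polarization read at 480/520 nm; relative FP loss versus reference controls gave remaining enzyme activity.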

Parkinson's disease protein 7 (PARK7/DJ1), sequence (Q99497 whole entry, looked up): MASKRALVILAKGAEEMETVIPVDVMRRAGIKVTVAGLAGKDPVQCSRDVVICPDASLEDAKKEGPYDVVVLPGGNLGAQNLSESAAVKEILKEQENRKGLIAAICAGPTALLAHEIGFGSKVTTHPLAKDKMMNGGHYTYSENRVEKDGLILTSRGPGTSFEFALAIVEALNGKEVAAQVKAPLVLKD

| SMILES | Inhibition % [%] |
| --- | --- |
| C=CC(=O)NCCc1nc2ccc(F)cc2n1C | 3.72 |
| O=C(O)c1cccc(NS(=O)(=O)C=Cc2ccccc2)c1 | -0.0382 |
| C=CC(=O)Nc1nsc(N2CCCC2)n1 | 16 |
| CCn1cc(NS(=O)(=O)C=Cc2ccccc2)cn1 | 81.4 |
| O=C(CCl)NC(=O)c1cccs1 | 23.4 |
| N#CC(=Cc1ccc(N)cc1)C(N)=O | 8.09 |
| O=C(CCCl)NC1CCCc2ccccc21 (stereo not drawn) | 2.39 |
| O=C(c1cccs1)N1CCC(CS(=O)(=O)F)CC1 | 35.6 |
| Cc1cc(NS(=O)(=O)C=Cc2ccccc2Cl)n(C)n1 | 8.51 |
| O=C1NC(=O)C(CCS(=O)(=O)F)N1 (stereo not drawn) | 97.6 |
| O=C(O)CC1OCCCO1 | -4.03 |
| CC(C)(C)C(=O)NNS(=O)(=O)c1ccc(S(=O)(=O)F)cc1 | 6.55 |
| Cc1nc(C#N)[nH]c1C | 3.54 |
| O=C(Cc1ccc(S(=O)(=O)F)cc1)Nc1ccccc1Cl | 12.8 |
| O=S(=O)(F)c1ccc(S(=O)(=O)Nc2cccnc2O)cc1 | 8.42 |
| N#CC(=Cc1cccs1)C(N)=O | 10.8 |
| O=C(CCl)Nc1ccc(Br)cc1F | 71.1 |
| C=CC(=O)NC1CCCc2c1cnn2C (stereo not drawn) | 6.84 |
| COC(=O)c1c(NC(=O)CCl)sc(C)c1C | 10.8 |
| O=C(CCl)NNC(=O)c1cccs1 | 7.74 |
| CN(Cc1ccc(Cl)c(Cl)c1)C(=O)CCl | 43.3 |

| SMILES | Inhibition % [%] |
| --- | --- |
| Sc1ncccc1Cl | 2.79 |
| O=C(CCl)N(C1CC1)C1CCS(=O)(=O)C1 (stereo not drawn) | 5.73 |
| COc1cc(F)ccc1N1CCN(C2CCOC2=O)CC1 (stereo not drawn) | 7.6 |
| CC1(C)OB(c2cccc(OCCN3CCCCC3)c2)OC1(C)C | -0.0143 |
| Cl.O=S(=O)(F)CC1CNCCO1 (stereo not drawn) | 11 |
| O=C(CCl)Nc1ccc(OC(F)F)cc1 | 82.8 |
| O=C1NC(=O)C(CCS)N1 (stereo not drawn) | 26.8 |
| O=S(=O)(F)c1ccccc1O | 9.92 |
| N#Cc1ccc(N2CCOC(c3cccs3)C2)cn1 (stereo not drawn) | 4.98 |
| C=CC(=O)Nc1ccc2c(c1)COC2 | 11.5 |
| O=C(CCl)Nc1cc(C(=O)O)cc(C(=O)O)c1 | 1.39 |
| CNC(=O)Oc1cccc(N)c1 | 20.5 |
| O=C(CCl)Nc1ccccc1-c1ccccc1 | 8.41 |
| CC(C(=O)NC1CC1c1ccccc1)N1C(=O)CCC1=O (stereo not drawn) | 14.1 |
| CN(Cc1nc2ccccc2[nH]1)S(=O)(=O)C1=CCCCC1 | 8.82 |
| COC(=O)c1ccccc1N(C)C(=O)CCl | 6.59 |
| O=C(CCCl)Nc1cccc(S(=O)(=O)N2CCCC2)c1 | 4.27 |
| O=C(C1CCOCC1)N1CCC(S(=O)(=O)F)C1 (stereo not drawn) | 19.5 |
| Cc1ccc(NC(=O)CN(C)C(=O)CCl)cc1 | 96.5 |
| COC(=O)c1ccc(NC(=O)CCl)cc1 | 60.9 |
| COc1cc2c(cc1NC(=O)CCl)oc1ccccc12 | 4.67 |

| SMILES | Inhibition % [%] |
| --- | --- |
| CCc1nccn1S(=O)(=O)c1cc(C)c(OC)cc1C | 7.23 |
| CC(C)N1CCC(NC(=O)CCl)CC1.Cl | 2.57 |
| CN(C)c1ccc(CNC(=O)n2ccnc2)cc1 | 97 |
| O=C(NCC(F)(F)F)n1ccnc1 | 6.27 |
| O=C(CCl)N1CCN(S(=O)(=O)c2ccccc2)CC1 | 8.48 |
| CC(=O)NCCc1ccc(C(=O)CCl)s1 | 90.4 |
| C=CCNC(=O)C(C#N)=Cc1cc(F)ccc1F | 6.92 |
| Cc1csc(N(C(=O)CCl)c2ccccc2)n1 | 87.3 |
| O=S(=O)(F)c1ccc(S(=O)(=O)NC2CCCC2O)cc1 (stereo not drawn) | 16.5 |
| Cc1noc(C)c1Cn1c(-c2ccccn2)noc1=O | 0.962 |
| N#CN(Cc1ccno1)c1ccc(F)cc1 | 15.5 |
| O=C1SCCN1CC(=O)N1CCCc2ccccc21 | 7.03 |
| O=C(CCl)c1cc2c3c(c1)CC(=O)N3CCC2 | 21.1 |
| CN(C)C(=O)Oc1ccc2c(c1)OCO2 | -4.08 |
| C=CC(=O)N1CCC(c2ccc(C)nc2)CC1 | 4.08 |
| Cc1ccc(C(=O)O)cc1B1OC(C)(C)C(C)(C)O1 | 9.09 |
| O=C(O)CCc1ccc(S(=O)(=O)F)cc1 | 82.3 |
| N#Cc1cccc(NC[C@H]2CCO[C@@H]2c2ccccc2)n1 | 3 |
| N#CC(=Cc1ccncc1)C(=O)Nc1cccc(Cl)c1 | 10.5 |
| O=C(CCl)NCC#Cc1cccc(C(F)(F)F)c1 | 6.88 |
| Cl.ClCCc1nc2ccccc2[nH]1 | 3.05 |

| SMILES | Inhibition % [%] |
| --- | --- |
| N#CC1(NS(=O)(=O)c2ccc(S(=O)(=O)F)cc2)CCC1 | 31.4 |
| COc1ccc(C2=CCN(C(=O)CCl)CC2)cc1 | 78.7 |
| COCc1ccc(CNC(=O)CCl)cc1 | 6.87 |
| O=C(CCl)Nc1ccc(Cl)cc1Cl | 18 |
| CC1(C)OB(c2cc(Cl)ccc2N)OC1(C)C | 13.4 |
| N#Cc1c(Cl)nc2sccn12 | 4.22 |
| O=C(CCl)N(C1CCCC1)C1CCS(=O)(=O)C1 (stereo not drawn) | 7.16 |
| O=C(CCl)NC(=O)Nc1ccccc1 | 28.5 |
| C=CC(=O)N1CCN(C(=O)CC(F)(F)F)CC1 | 12.4 |
| Cc1cscc1NS(=O)(=O)c1cccc(S(=O)(=O)F)c1 | 98.1 |
| COC(=O)Nc1ccc(S(=O)(=O)F)cc1[N+](=O)[O-] | 101 |
| Cc1coc(B2OC(C)(C)C(C)(C)O2)c1 | 4.69 |
| O=C(CCl)NC(=O)Nc1ccc2c(c1)OCCO2 | 7.05 |
| Cc1ccc([N+](=O)[O-])cc1NC(=O)CCl | 18.4 |
| O=c1[nH]c(-c2ccccc2)no1 | 34.7 |
| Cc1cc(C(=O)CCl)c(C)n1-c1ccccn1 | 71.3 |
| O=C(CSC(F)(F)F)Nc1cccc(S(=O)(=O)F)c1 | 99.8 |
| N#Cc1ncn(Cc2c(F)cccc2Cl)n1 | 0.988 |

— article PMC9574860, “Chemical Toolkit for PARK7: Potent, Selective, and High-Throughput” (Journal of Medicinal Chemistry, 2022)
